# p53null 39C tox: selectivity test: cytotoxicity in p53 null cells, nonpermissive temperature | H1299 p53-null (neo) cells, 39C, ATPlite viability, 24 h | Potency, µM (series often up to 46.1 µM), inactives show at the top dose activity, negative = cell killing, hits mostly cytotoxic | actives 0.97% (n = 55,000) | AID 904;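 also: 0% = DMSO only and -100% = full killing by 100 µM tamoxifen; nearly all actives have a fitted effect of over 50% in size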
#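 H1299 lung cancer cells, p53-null (H1299-neo) or expressing p53 A138V (H1299-p53A138V), were plated overnight at 37C, then exposed to compounds at up to 46 uM for 24 hr at 39C. Viability was read by ATP-based luminescence.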
# PMP22 txn prim: modulators of PMP22 gene transcription in S16 Schwann cells. S16 Pmp22-F2sN Schwann cells, FLuc/NLuc coincidence luminescence, 24 h. actives 2% (n = 43,000). AID 1508649. Potency, µM (doses to about 57.5 µM), for the others: top-dose activity change, negative = inhibition, hits mostly inhibitors; active = clear falling dose curves in both reporters; inconclusive = both reporters move, but less clearly or upward; inactive = either reporter flat; the % is the NLuc reporter signal; also: % is scaled to controls: 0 for no effect and ±100 for the full control effect
#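 S16 Schwann cells carrying FLuc/NLuc coincidence reporter in the Pmp22 3' UTR treated with compound 24 h at 37C; FLuc then NLuc luminescence read sequentially by dual-luciferase reagents.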
# p53null 32C kill: kills p53 null cells at the permissive temperature | H1299-neo p53 null cells, ATP luminescence, 24 h, 32C | Potency, µM (doses to about 46.1 µM), inactives show at the top dose activity change, negative = cytotoxicity, actives largely listed as cytotoxic | actives 0.62% (n = 55,000) | AID 903;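 also: 0% = DMSO only and -100% = full killing by 100 µM tamoxifen; nearly all actives have a fitted effect of over 55% in size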
#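 H1299-neo (p53 null) cells, 600/well, treated 24 h at 32C with compound up to 46 uM; ATPlite luminescence viability, normalized to DMSO and 100 uM tamoxifen; AC50 by Hill fit.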
# GALC G270D act: enhancers of human galactocerebrosidase G270D mutant activity in cells; P54803; 145M-Twi-hGALC-G270D cells (Twitcher mouse brain line with human GALC G270D), HMU-beta-Gal fluorescence, 48 h; Potency, µM (doses to about 57.5 µM), usual class: activators; actives 0.1% (n = 45,000); AID 1159614; also: 0% is about no effect; nearly all actives have a fitted effect of over 65% in size
# Target sequence (P54803 whole entry G286D): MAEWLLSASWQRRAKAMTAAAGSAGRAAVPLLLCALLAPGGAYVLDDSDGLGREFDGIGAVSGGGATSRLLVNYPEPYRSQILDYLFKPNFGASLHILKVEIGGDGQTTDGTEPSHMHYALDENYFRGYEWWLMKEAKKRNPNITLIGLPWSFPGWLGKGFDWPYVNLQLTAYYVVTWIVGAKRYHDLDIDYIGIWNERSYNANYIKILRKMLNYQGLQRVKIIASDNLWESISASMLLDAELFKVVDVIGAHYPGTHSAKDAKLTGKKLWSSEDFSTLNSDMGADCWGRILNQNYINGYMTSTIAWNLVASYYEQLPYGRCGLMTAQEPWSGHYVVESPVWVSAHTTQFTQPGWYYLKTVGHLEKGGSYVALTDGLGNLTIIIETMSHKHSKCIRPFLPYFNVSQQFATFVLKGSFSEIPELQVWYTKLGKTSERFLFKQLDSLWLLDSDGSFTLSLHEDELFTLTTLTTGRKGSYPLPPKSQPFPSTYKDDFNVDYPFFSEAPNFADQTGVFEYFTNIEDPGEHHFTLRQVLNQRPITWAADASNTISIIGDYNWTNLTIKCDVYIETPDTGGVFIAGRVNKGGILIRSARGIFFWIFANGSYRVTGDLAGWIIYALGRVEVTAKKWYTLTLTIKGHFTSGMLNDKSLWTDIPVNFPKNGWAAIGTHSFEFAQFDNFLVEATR
#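 Live 145M-Twi cells (Twitcher mouse brain-derived, GALC-null) stably expressing human GALC-G270D, with a wild-type GALC line, were compound-treated. Residual GALC activity was then read as fluorescence from 0.1 mM final HMU-β-gal at pH 5.2; higher signal means activation.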
# pS6 MEF inh: mTORC1 pathway inhibition measured by phospho-rpS6; actives 0.78% (n = 44,000); Potency, µM (highest dose often 38.3 µM), inactives show at the top dose activity change, negative = inhibition, hits mostly inhibitors; AID 493208; Tsc2-/- p53-/- MEF, phospho-rpS6 immunofluorescence/PI, 24 h;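 also: plate controls were DMSO for no effect and rapamycin for full effect; nearly all actives have a fitted effect of over 50% in size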
#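 Read-out: phospho-S6 Alexa-488 intensity over PI intensity per well, scored as % active cells using thresholds from rapamycin (7.5 nM) and DMSO controls. Tsc2-/-, p53-/- MEFs exposed to compound for 24 h; PI cell count recorded as viability.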
# S16 viability: toxic to S16 Pmp22-F2sN Schwann cells; S16 Pmp22-F2sN Schwann cells (luciferase reporters placed in the Pmp22 gene) viability, CellTiter-Glo, 24 h; Potency, µM (titrated, usually from 57.5 µM), for inactives: at the highest dose activity change, negative = cytotoxicity, actives largely listed as cytotoxic; actives 0.48% (n = 43,000); AID 1508642; also: % is scaled to controls: 0 for no effect and ±100 for the full control effect; nearly all actives have a fitted effect of over 65% in size
#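 Seed 500-1,000 S16 Pmp22-F2sN cells per well in phenol-red-free DMEM with 10% heat-inactivated FBS; pin-add 23 nL compound; incubate 24 h at 37C; add CellTiter-Glo, wait 15 min protected from light; read luminescence.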
# Starred values were filed as active, the others as inactive; i = inactive; ? = inconclusive; · = no result given. This is a sample that favours compounds with a hit; in the whole collection about 3% have one here. Unless noted, calls follow the shape of the dose curve; as a rule, active = well fitted curve in the direction sought with a large enough effect; inconclusive = small, poorly fitted or top-dose-only effect, or another doubt; inactive = no such curve, though single readings can be large; an effect the other way counts as inactive or inconclusive. Potency is read from the fitted curve at half-maximal effect.
SMILES,p53null 39C tox,PMP22 txn prim,p53null 32C kill,GALC G270D act,pS6 MEF inh,S16 viability
COC(=O)c1ccccc1NC(=O)c1ccc2c(Cl)c3c(nc2c1)CCCC3,-14%,16%,-2%,i,0%,9%
CC(C)c1ccc(NC(=O)CSC2=Nc3ccccc3C3=NC(CCC(=O)NC4CCCCC4)C(=O)N23)cc1 (stereo not drawn),22%,4%,0%,i,2%,21%
CCc1ccc(C(=O)c2cn(CC(=O)Nc3cc(F)ccc3F)c3nc(C)ccc3c2=O)cc1,-21%,-27%,-5%,4µM*,-4%,-17%
Oc1ccccc1Nc1nc2ccccc2n2nnnc12,5%,?,-6%,i,-4%,9%
Cc1csc2nc(COC(=O)c3cccc(NC(=O)COc4ccccc4Cl)c3)cc(=O)n12,6.3µM*,-5%,?,i,0%,23%
CCOC(=O)c1ccc(N2C(=O)c3n[nH]c(C)c3C2c2cccc(Br)c2)cc1 (stereo not drawn),?,?,17%,i,16µM*,?
COc1ccc(Cn2c(C(=O)O)c(CNCc3ccccc3F)c3ccc(OC)cc32)cc1,-30%,?,-16%,i,12µM*,?
COc1ccc(CN(C)CC(=O)Nc2ccc(N3CCOCC3)cc2)cc1OC,-8%,·,-8%,·,·,·
O=C(Nc1ccccc1C(F)(F)F)c1cc2ccccn2n1,10µM*,·,7.9µM*,·,3%,·
Cc1cccc(C)c1OCCCn1c(CCNC(=O)C2CCCCC2)nc2ccccc21,16µM*,?,-4%,i,-1%,-24%
COc1ccc(NC(=O)CC2C(=O)N(c3ccc(C)cc3)C(=O)N2Cc2ccc3c(c2)OCO3)cc1 (stereo not drawn),-4%,3%,14%,i,-13%,-3%
O=C(CSc1nccn1-c1cccc(Cl)c1)Nc1cccc(C(F)(F)F)c1,11%,?,2%,i,-19%,-1%
CCOC(=O)c1c(NC(=O)c2cc(Cl)ccc2Cl)sc2c1CCCC2,-5%,3%,3%,i,5%,1%
CC(C)OCc1cc(CN2CCN(c3cccc(C(F)(F)F)c3)CC2)c(O)c2ncccc12,0.5µM*,6.5µM*,?,i,?,?
O=C(Nc1ccc(Cl)c(C(F)(F)F)c1)C1CCN(S(=O)(=O)c2cccc3nonc23)CC1,?,-21%,14%,i,-7%,-11%
COc1ccc(C(=O)Nc2ccc3c(c2)OCCO3)cc1,11µM*,·,11µM*,·,·,·
COc1ccc(/C=C\c2onc(C)c2S(=O)(=O)N2CCC(C(=O)Nc3ccc(Cl)cc3)CC2)cc1,10µM*,-7%,-5%,i,-11%,13%
CCCCCCc1cc2cc(C(=O)NCc3ccccc3)c(=N)oc2cc1O,1%,·,-1%,·,·,·
Cc1nc2c(C(=O)NCCc3ccccc3)c[nH]n2c(=O)c1Cc1ccc(F)cc1Cl,?,?,13µM*,i,-14%,9%
COc1ccc(C)cc1S(=O)(=O)NCC(c1cccs1)S(=O)(=O)c1ccc(C)cc1 (stereo not drawn),10%,?,17%,i,-7%,25µM*
FC(F)(F)c1cccc(Nc2c3c(nc4ccc(Cl)cc24)CCC3)c1,?,?,?,i,5.8µM*,?
COc1cccc(CNC(=O)c2ccc(-c3nc(COc4ccccc4)c(C)o3)cc2)c1,19%,-16%,7%,i,-4%,-2%
COCCNC(=O)c1nc2c(nnn2Cc2cc(C)ccc2C)c(=O)[nH]1,?,·,6%,·,·,·
COc1ccc(OC)c2sc(N3CCN(C(=O)C(C)(C)C)CC3)nc12,11µM*,-49%,13µM*,i,0%,0%
Cc1ccccc1Nc1cc(C(=O)NC2CCCCC2)c2ccccc2n1,-7%,-41%,-6%,i,-14%,16%
SMILES,p53null 39C tox,PMP22 txn prim,p53null 32C kill,GALC G270D act,pS6 MEF inh,S16 viability
CCOc1ccc(CNC(=O)C2CCN(Cc3cc4ccccc4n3Cc3ccccc3C)CC2)cc1,16%,-16%,-5%,i,-12%,1%
COc1ccc(OC(=O)c2cc(-c3ccc4c(c3)OCCO4)on2)cc1,?,-16%,13µM*,i,-10%,1%
COC(=O)c1ccccc1NC(=O)c1nc(S(=O)(=O)Cc2ccccc2F)ncc1Cl,-6%,?,3%,i,-4%,8%
O=S(=O)(c1cccc(C(F)(F)F)c1)n1c(/C=C/c2ccccc2)nc2ccccc21,?,?,16µM*,i,-1%,?
Cc1cc(C)nc(NS(=O)(=O)c2ccc(NC(=S)NC(=O)C(C)C)cc2)n1,2%,·,-1%,·,·,·
CCc1ccc(NC(=O)N2CCN(c3nnc(C)c4c(C)n(-c5ccc(Cl)cc5)nc34)CC2)cc1,20µM*,?,?,i,-15%,-26%
COc1ccc(CCNC(=O)c2c(C)oc3ncn(C)c(=O)c23)c(OC)c1,2%,6%,-4%,i,-4%,0%
CC(C)(C)C(=O)Nc1nnc2n1CCS2,15%,6%,-1%,i,-1%,-1%
Cc1ccc(CCNc2ncnc3onc(C)c23)cc1,-17%,?,-16%,i,?,?
CC1=C(C(=O)Nc2ccc(C)cc2C)C(c2cc(Br)ccc2F)n2ncc(C(=O)Nc3ccc(C)cc3)c2N1 (stereo not drawn),?,?,-15%,i,2.9µM*,?
COc1ccc(NC(=O)CCCS(=O)(=O)c2nc(-c3ccccc3OC)cc(C(F)(F)F)n2)c(OC)c1,56%,-21%,?,i,?,25%
COc1ccc(CCNC(=O)CCCn2c(=O)c3ccccc3n(CC(=O)Nc3cc(Cl)ccc3C)c2=O)cc1OC,13µM*,?,?,i,?,20%
